Measured values as given in PubChem BioAssay (Tox21).
Activity calls are given as the source filed them. Unless noted, calls come from the whole dose curve; as a rule, active = well fitted curve in the direction sought with a large enough effect in the repeat runs; inconclusive = weak or mixed curves; inactive = no such curve, though single readings can be large; an effect the other way counts as inactive or inconclusive.

How the values were obtained:
[1] = qHTS assay to identify small molecule antagonists of the thyroid receptor (TR) signaling pathway (AID 743065); note: nearly all actives have a fitted effect of over 55% in size; note: potency is the fitted concentration of half-maximal effect
How it was run: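 Antagonism measured as loss of luciferase signal in GH3 cells stably carrying a TRE-luciferase reporter, co-treated with compound and T3 (1 nM final) for 23.5 h at 37 C. Viability was read in the same well by CellTiter-Fluor.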

[2] = tested on: thyroid hormone receptor (rat, GH3 cells); test: qHTS assay to identify small molecule agonists of the thyroid receptor (TR) signaling pathway (AID 743066; calls by dose curve)
[3] = target: Estrogen receptor (Homo sapiens) (UniProt P03372); test: qHTS assay to identify small molecule antagonists of the estrogen receptor alpha (ER-alpha) signaling pathway (AID 743069; active = well fitted curve in the direction sought with a large enough effect in the signal ratio in the repeat runs, not every such curve was filed as active; inconclusive = weak or mixed curves, or effect the other way; inactive = no such curve, though single readings can be large or run the other way; the % refers to the signal ratio; note: potency is the fitted concentration of half-maximal effect)
How it was run: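 ER-alpha-UAS-bla GripTite HEK293 line; 2% charcoal-stripped FBS overnight; plated, 4 hr 37C/5% CO2; cpd in DMSO + 17beta-estradiol, 18 hr 37C; LiveBLAzer B/G FRET substrate 2 hr RT; fluorescence intensity.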

[4] = qHTS assay to identify small molecule antagonists of the estrogen receptor alpha (ER-alpha) signaling pathway - cell viability counter screen (AID 743074; calls by dose curve;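 note: HEK293 cells carrying ER-alpha-UAS-bla reporter stimulated with 17beta-estradiol; nearly all actives have a fitted effect of over 45% in size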)
[5] = target: Estrogen receptor (Homo sapiens) (UniProt P03372); test: qHTS assay to identify small molecule agonists of the estrogen receptor alpha (ER-alpha) signaling pathway (AID 743075; calls by dose curve;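 note: HEK293 GripTite cells with ER-alpha and UAS-driven beta-lactamase reporter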; note: potency is the fitted concentration of half-maximal effect)
[6] = target: Estrogen receptor (Homo sapiens) (UniProt P03372); test: qHTS assay to identify small molecule agonists of the estrogen receptor alpha (ER-alpha) signaling pathway using the BG1 cell line (AID 743079); details: BG1Luc4E2 cells, ERE-luciferase agonist, 22 h; activation: at 70.3 µM (top of the series); note: nearly all actives have a fitted effect of over 20% in size; note: potency is the fitted concentration of half-maximal effect
[7] = qHTS assay to identify small molecule antagonists of the estrogen receptor alpha (ER-alpha) signaling pathway using the BG1 cell line (AID 743080; calls by dose curve;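 note: BG1 cells stimulated with 17beta-estradiol alongside compound; nearly all actives have a fitted effect of over 25% in size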; note: potency is the fitted concentration of half-maximal effect)
How it was run: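 Seeding, 24 h rest, compound transfer from DMSO, 17beta-estradiol addition, 21.5 h incubation, CellTiter-Fluor (30 min, 37 C), then ONE-Glo (30 min, room temperature): this sequence was run on BG1-Luc-4E2 reporter cells.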

[8] = qHTS assay to identify small molecule antagonists of the estrogen receptor alpha (ER-alpha) signaling pathway using the BG1 cell line - cell viability counter screen (AID 743081);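 note: compound given together with 17beta-estradiol as the ER stimulus; nearly all actives have a fitted effect of over 45% in size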
Aromatase (Homo sapiens) = Aromatase (Homo sapiens) (UniProt P11511); test: qHTS assay to identify aromatase inhibitors (AID 743083); note: nearly all actives have a fitted effect of over 55% in size; note: potency is the fitted concentration of half-maximal effect
[9] = qHTS assay to identify aromatase inhibitors - cell viability counter screen (AID 743084);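 note: cells stimulated with testosterone during compound exposure; nearly all actives have a fitted effect of over 55% in size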
% is set by controls: 0 for no effect and ±100 for the full control effect.

Aromatase (Homo sapiens), sequence (P11511 whole entry, looked up): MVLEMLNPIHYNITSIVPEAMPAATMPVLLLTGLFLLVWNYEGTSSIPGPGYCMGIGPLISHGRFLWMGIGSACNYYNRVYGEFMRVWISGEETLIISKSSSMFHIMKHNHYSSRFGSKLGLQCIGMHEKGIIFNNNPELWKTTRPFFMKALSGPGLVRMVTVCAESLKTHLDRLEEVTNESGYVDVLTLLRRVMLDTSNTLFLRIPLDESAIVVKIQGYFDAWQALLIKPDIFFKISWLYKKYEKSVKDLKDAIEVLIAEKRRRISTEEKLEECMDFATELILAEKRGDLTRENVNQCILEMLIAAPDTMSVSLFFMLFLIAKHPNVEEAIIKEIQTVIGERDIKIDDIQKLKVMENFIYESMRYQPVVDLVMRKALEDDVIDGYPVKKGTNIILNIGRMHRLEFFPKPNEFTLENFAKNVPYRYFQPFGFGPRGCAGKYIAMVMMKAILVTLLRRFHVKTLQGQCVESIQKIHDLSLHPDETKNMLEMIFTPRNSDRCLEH
Estrogen receptor (Homo sapiens), sequence (P03372 whole entry, looked up): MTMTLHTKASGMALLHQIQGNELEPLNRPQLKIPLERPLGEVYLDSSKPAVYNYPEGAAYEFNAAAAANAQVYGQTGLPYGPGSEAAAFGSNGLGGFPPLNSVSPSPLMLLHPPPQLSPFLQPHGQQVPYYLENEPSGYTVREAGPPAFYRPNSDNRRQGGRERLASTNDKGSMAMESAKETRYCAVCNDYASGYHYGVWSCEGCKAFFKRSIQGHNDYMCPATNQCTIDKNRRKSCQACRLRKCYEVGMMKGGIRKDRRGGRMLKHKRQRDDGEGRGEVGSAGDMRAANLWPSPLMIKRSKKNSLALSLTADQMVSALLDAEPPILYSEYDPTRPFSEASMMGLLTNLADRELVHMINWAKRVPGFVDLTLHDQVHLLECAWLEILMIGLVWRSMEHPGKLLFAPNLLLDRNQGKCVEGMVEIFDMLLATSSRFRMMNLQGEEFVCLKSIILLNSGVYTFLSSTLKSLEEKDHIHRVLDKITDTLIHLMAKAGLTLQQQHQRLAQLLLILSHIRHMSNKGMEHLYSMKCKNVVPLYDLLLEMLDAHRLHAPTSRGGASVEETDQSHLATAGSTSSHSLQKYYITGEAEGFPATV

OCCSc1ccccc1
inactive: Potency [1] | outcome [2] | Potency [3] | Potency [4] | Potency [5] | Potency [6] | Potency [7] | Potency [8] | Potency (Aromatase (Homo sapiens)) | Potency [9]

CC(=O)Nc1ccc(N)cc1
inactive: Potency [1] | outcome [2] | Potency [3] | Potency [4] | Potency [5] | Potency [6] | Potency [7] | Potency [8] | Potency (Aromatase (Homo sapiens)) | Potency [9]

Cc1ccnc2ccccc12
inactive: Potency [1] | outcome [2] | Potency [3] | Potency [4] | Potency [5] | Potency [6] | Potency [7] | Potency [8] | Potency (Aromatase (Homo sapiens)) | Potency [9]

O=C(O)Cc1ccc(-c2ccccc2)cc1
inactive: Potency [1] | outcome [2] | Potency [3] | Potency [4] | Potency [5] | Potency [6] | Potency [7] | Potency [8] | Potency (Aromatase (Homo sapiens)) | Potency [9]

C=CCCCCCCCCCCCCCCCC
inactive: activity, negative = inhibition [1] -26.3% [at 8.44 µM] | activation [2] -0.275% [at 8.08 µM] | activity, negative = inhibition [3] 10.1% [at 6.71 µM] | activity, negative = cytotoxicity [4] -5.03% [at 6.72 µM] | activation [5] -3.79% [at 6.71 µM] | activation [6] 4.88% [at 8.47 µM] | activity change, negative = inhibition [7] 2.27% [at 8.47 µM] | activity change, negative = cytotoxicity [8] 4.81% [at 8.47 µM] | activity, negative = inhibition (Aromatase (Homo sapiens)) 12.3% [at 8.47 µM] | activity change, negative = cytotoxicity [9] 17.8% [at 8.47 µM]

O=Cc1c(Cl)cccc1Cl
inactive: Potency [1] | outcome [2] | Potency [3] | Potency [4] | Potency [5] | Potency [6] | Potency [7] | Potency [8] | Potency (Aromatase (Homo sapiens)) | Potency [9]

CCC1(C)CC(=O)NC1=O (centres undefined)
inactive: Potency [1] | outcome [2] | Potency [3] | Potency [4] | Potency [5] | Potency [6] | Potency [7] | Potency [8] | Potency (Aromatase (Homo sapiens)) | Potency [9]

CCCOC(=O)c1ccc(C(=O)OCCC)nc1
inactive: Potency [1] | outcome [2] | Potency [3] | Potency [4] | Potency [5] | Potency [6] | Potency [7] | Potency [8] | Potency (Aromatase (Homo sapiens)) | Potency [9]

CC(COc1ccc(C(C)(C)C)cc1)OS(=O)OCCCl (centres undefined)
inactive: Potency [1] | outcome [2] | Potency [3] | Potency [4] | Potency [5] | Potency [6] | Potency [7] | Potency [8] | Potency (Aromatase (Homo sapiens)) | Potency [9]

O=C(OCCOCCO)c1ccccc1Nc1cccc(C(F)(F)F)c1
inactive: Potency [1] | outcome [2] | Potency [3] | Potency [4] | Potency [5] | Potency [6] | Potency [7] | Potency [8] | Potency (Aromatase (Homo sapiens)) | Potency [9]

CCn1cc(C(=O)O)c(=O)c2cc(F)c(N3CCNCC3)nc21
inactive: Potency [1] | outcome [2] | Potency [3] | Potency [4] | Potency [5] | Potency [6] | Potency [7] | Potency [8] | Potency (Aromatase (Homo sapiens)) | Potency [9]

CC(C)(C)C(=O)C(Oc1ccc(Cl)cc1)n1ccnc1 (centres undefined)
inactive: Potency [1] | outcome [2] | Potency [3] | Potency [4] | Potency [5] | Potency [6] | Potency [7] | Potency [8] | Potency [9]
active: Potency (Aromatase (Homo sapiens)) 11.9 µM

CCCCCC=CCC=CCCCCCCCC(=O)OCC
inactive: Potency [1] | outcome [2] | Potency [3] | Potency [4] | Potency [5] | Potency [6] | Potency [7] | Potency [8] | Potency (Aromatase (Homo sapiens)) | Potency [9]

CNC(=O)N(c1ccccc1)c1ccccc1
inactive: Potency [1] | outcome [2] | Potency [3] | Potency [4] | Potency [5] | Potency [6] | Potency [7] | Potency [8] | Potency (Aromatase (Homo sapiens)) | Potency [9]

c1cc[c]([Bi]([c]2ccccc2)[c]2ccccc2)cc1
active: Potency [1] 54.5 µM | Potency [6] 21.7 µM
inactive: outcome [2] | Potency [3] | Potency [4] | Potency [5] | Potency [7] | Potency [8] | Potency (Aromatase (Homo sapiens)) | Potency [9]

CC(N)CN (centres undefined)
inactive: Potency [1] | outcome [2] | Potency [4] | Potency [5] | Potency [6] | Potency [7] | Potency [8] | Potency (Aromatase (Homo sapiens)) | Potency [9]

CCN(CC)CCNC(=O)c1ccc(NC(C)=O)cc1
inactive: Potency [1] | outcome [2] | Potency [4] | Potency [5] | Potency [6] | Potency [7] | Potency [8] | Potency (Aromatase (Homo sapiens)) | Potency [9]

CCn1nc(C)c2c1C(=O)NCC(c1ccc(O)cc1)=N2
inactive: Potency [1] | outcome [2] | Potency [4] | Potency [5] | Potency [6] | Potency [7] | Potency [8] | Potency (Aromatase (Homo sapiens)) | Potency [9]

Cc1occc1C(=O)Nc1ccc(C(=O)N2CCC(F)(F)/C(=C\C(=O)N3CCC(N4CCCCC4)CC3)c3ccccc32)cc1
inactive: outcome [2] | Potency [3] | Potency [4] | Potency [5] | Potency [9]
active: Potency [1] 19.1 µM

CC(CCc1ccc2c(c1)OCO2)NN (centres undefined)
inactive: Potency [1] | outcome [2] | Potency [3] | Potency [5] | Potency [7] | Potency [8] | Potency (Aromatase (Homo sapiens)) | Potency [9]

COc1cc2[nH]c(=O)[nH]c(=O)c2cc1OC
inactive: Potency [1] | outcome [2] | Potency [3] | Potency [4] | Potency [5] | Potency [7] | Potency [8] | Potency (Aromatase (Homo sapiens)) | Potency [9]

O=C(NCCCN1CCOCC1)c1ccc(Cl)cc1
inactive: Potency [1] | outcome [2] | Potency [3] | Potency [4] | Potency [5] | Potency [6] | Potency [8] | Potency (Aromatase (Homo sapiens)) | Potency [9]

CCC(=O)Oc1ccc(/C(CC)=C(\CC)c2ccc(OC(=O)CC)cc2)cc1
inactive: outcome [2] | Potency [4] | Potency [8] | Potency (Aromatase (Homo sapiens)) | Potency [9]
active: Potency [1] 30.6 µM | Potency [3] 54.9 µM [inconclusive] | Potency [5] 0.0014 µM [inconclusive] | activation [6] 77.1% | Potency [7] 61.1 µM
